Among the data in PubChem BioAssay (NCATS) are max response, outcome and Potency values, retold here.

Structures are written as SMILES. “And” between values parts separate entries of the source, which are not always exact repeats. Equal values may be shown once. Records with an inconclusive call do not appear. Some structures have more than one record in an assay (separate samples or runs), and their calls can disagree. A number with no mark means an inactive call. The source made the active and inactive calls. Calls come from the whole dose curve; as a rule, active = well fitted inhibition curve with a large enough effect; inconclusive = small, poorly fitted or top-dose-only effect; inactive = flat fitted curve, though single readings scatter.
% is set by controls: 0 for no effect and ±100 for the full control effect; potency is the fitted concentration of half-maximal effect.

This test concerns NIH3T3. As to the kind of experiment: Cytotoxic Profiling of Annotated Libraries Using Quantitative High-Throughput Screening (AID 1296008). Note: nearly all actives have a fitted effect of over 60% in size. As to conditions: Five cell lines viability, CellTiter-Glo ATP luminescence, 48-72 h; max response: hits give low values. In outline:
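Cells exposed to compounds for 48 or 72 hr at 37 degrees Celsius. Viability read as ATP-coupled luminescence with CellTiter-Glo after 10 min at room temperature.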
For the compound `CNC(=O)c1c(-c2ccc(F)cc2)oc2cc(N(CCO)S(C)(=O)=O)c(C3CC3)cc12`, the max response was -17.1%. Still for that read-out and setting: in the case of `Cc1cnc(Nc2cccc(CN3CCOCC3)c2)nc1Nc1cccc(S(=O)(=O)NC(C)(C)C)c1` it was -17.3%.

In the case of `CS(=O)(=O)c1ccc(C2=C(c3ccccc3)C(=O)OC2)cc1`, the max response is -4.55% and the result was inactive.

As to `O=C(O)CCNc1cc(N2CCc3ccccc3CC2)nc(-c2ccccn2)n1`, the max response is -1.17% and -17.2% and -11.6%. With `CC(C)CNc1ccnc(NCc2csc(-c3ccccc3)n2)n1`, the Potency is 23.1 µM (active) and the max response is -17.2%.

For `Cn1c(=O)c(-c2c(Cl)cccc2Cl)cc2cnc(Nc3cccc(C(=O)O)c3)nc21`, the max response is 3.27% and the outcome was inactive.

With `CC1(C)CC(=O)c2c(C(F)(F)F)nn(-c3ccc(C(N)=O)c(NC4CCC(O)CC4)c3)c2C1` (stereo not given), the Potency is 235 nM (active) and 184 nM (active). Regarding `Cc1ccccc1-n1c(Cn2nc(-c3cccc(O)c3)c3c(N)ncnc32)nc2cccc(C)c2c1=O`, the max response was -4.97% and the outcome was inactive. In the same order, the values of `COc1cc(Nc2nc3ccccc3nc2NS(=O)(=O)c2ccc(NC(=O)c3ccc(C)c(OC)c3)cc2)cc(OC)c1` are -5.22% and “inactive”. For the compound `CC1=C(C(=O)Nc2cc3cn[nH]c3cc2F)C(c2ccc(C(F)(F)F)cc2)CC(=O)N1` (stereo not given), the max response was -7.07%. With `NC(=O)c1ccc(N(C(N)=O)c2c(F)cccc2F)nc1-c1ccc(F)cc1F`, the max response is 4.54% and the result was inactive. For `NS(=O)(=O)c1cc(Cl)c(Cl)c(S(N)(=O)=O)c1`, the max response is -19% and 0.0909%. The same measure, in the same setting: the value for `C[C@H](c1ccc(F)cc1CCCC(=O)O)N(c1cc(F)ccc1F)S(=O)(=O)c1ccc(Cl)cc1` was -19.7% and 4.43%; that for `COc1nccc(-c2c(-c3ccc(F)cc3)ncn2C2CCC(O)CC2)n1` (stereo not given) was -1.87%. Regarding `CC(C)(OCc1nn(Cc2ccccc2)c2ccccc12)C(=O)O`, the max response is 2.54% and 3.58%. Take `COc1ccc(CCC(=O)Nc2nc3ccc(Cl)cc3s2)cc1OC`: the max response is -12.1% and the call was inactive. As to `c1cc(OCCN2CCCCC2)cc(-c2n[nH]c3ccc(-c4ncn[nH]4)cc23)c1`, the max response is -3.48% and 4.45%.

As to `CCN1CCN(c2ccc(Nc3cc(N(C)C(=O)Nc4c(Cl)c(OC)cc(OC)c4Cl)ncn3)cc2)CC1`, the compound was classed as inactive.

On to `CN(C)c1nc(Cc2ccc(NC(=O)c3ccc(C(F)(F)F)cc3)cc2)nc(N(C)C)c1CC(=O)O`, for which the max response was -4.49% and 4.34%. The same measure, in the same setting: the value for `CN1c2ccccc2C(=O)N2CCc3c([nH]c4ccccc34)C21` (stereo not given) was -8.68%. Same read-out and setting: the value for `Cc1ccccc1C(C(=O)NC1CCCCC1)N(C(=O)CNc1ccc(C#N)cc1)c1cccc(F)c1` (stereo not given) was -3.8% and -0.279%. Same read-out and setting: in the case of `Cc1ccc2c(c1)c1c(n2CCc2ccc(C)nc2)CCN(C)C1` it was 1.43%. Turning to `C[C@@]1(c2cc(-c3cncnc3)c(F)cc2F)CCSC(N)=N1`, the max response was -1.07% and the result was inactive. On to `Cc1cnc(-c2cc(N3CCN(C(=O)CCS(C)(=O)=O)CC3)ncc2Cl)c(C)c1`, for which the outcome was inactive. As to `CCN1C[C@H](C)n2c(c(O)c3c(=O)n(Cc4ccc(F)c(Cl)c4)nc(C(=O)NC)c32)C1=O`, the max response was 0.921% and -1.89%. On the same count and under the same terms, the value for `CC1CCN(c2cc(N3CCN(C)CC3)ccc2NC(=O)c2cc(C#N)c[nH]2)CC1` was 3.51% and 0.269%. As to `Cc1cc2c(cc1C1(c3ccc(C(=O)O)cn3)CC1)C(C)(C)CCC2(C)C`, the compound was called inactive.

As to `c1ccc(CNc2nc(N3CCOc4ccccc43)nc3c2CCCC3)cc1`, the max response was 3.56% and the compound was classed as inactive.

For `COc1ccnc(CS(=O)c2nc3ccc(OC(F)F)cc3[nH]2)c1OC` (stereo not given), the max response was -24% and the compound was classed as inactive.

Take `COc1nc(C)cnc1NS(=O)(=O)c1cccnc1-c1ccc(-c2nnco2)cc1`: the max response was -2.15% and the compound was called inactive.

Take `CCCCn1c(=O)n(Cc2ccccc2F)c(=O)c2[nH]c(Cc3ccc(NC(C)=O)cc3)nc21`: the max response was -1.2% and 4.04%. For `COC(=O)N1CCN(Cc2cccc(NC(=O)Nc3ccc(C)nc3)c2F)CC1`, the max response was -1.49% and the compound was called inactive. Turning to `Nc1ccc(-c2ccc3ncc4ccc(=O)n(-c5cccc(C(F)(F)F)c5)c4c3c2)cn1`, the Potency was 20.9 nM (active) and 103 nM (active).
